Measurements from ChEMBL document CHEMBL1961873, “Compounds: GSK PKIS; Assays: Nanosyn kinase panel” (2012).

What was measured:
[1] = molecular target: RAC-alpha serine/threonine-protein kinase (Homo sapiens) (UniProt P31749); conditions: at 0.1 µM
[2] = molecular target: RAC-alpha serine/threonine-protein kinase (Homo sapiens) (UniProt P31749); conditions: at 1 µM
[3] = molecular target: RAC-beta serine/threonine-protein kinase (Homo sapiens) (UniProt P31751); conditions: at 0.1 µM
[4] = molecular target: RAC-beta serine/threonine-protein kinase (Homo sapiens) (UniProt P31751); conditions: at 1 µM
[5] = molecular target: RAC-gamma serine/threonine-protein kinase (Homo sapiens) (UniProt Q9Y243); conditions: at 0.1 µM
RAC-gamma serine/threonine-protein kinase (Homo sapiens), sequence (Q9Y243 whole entry): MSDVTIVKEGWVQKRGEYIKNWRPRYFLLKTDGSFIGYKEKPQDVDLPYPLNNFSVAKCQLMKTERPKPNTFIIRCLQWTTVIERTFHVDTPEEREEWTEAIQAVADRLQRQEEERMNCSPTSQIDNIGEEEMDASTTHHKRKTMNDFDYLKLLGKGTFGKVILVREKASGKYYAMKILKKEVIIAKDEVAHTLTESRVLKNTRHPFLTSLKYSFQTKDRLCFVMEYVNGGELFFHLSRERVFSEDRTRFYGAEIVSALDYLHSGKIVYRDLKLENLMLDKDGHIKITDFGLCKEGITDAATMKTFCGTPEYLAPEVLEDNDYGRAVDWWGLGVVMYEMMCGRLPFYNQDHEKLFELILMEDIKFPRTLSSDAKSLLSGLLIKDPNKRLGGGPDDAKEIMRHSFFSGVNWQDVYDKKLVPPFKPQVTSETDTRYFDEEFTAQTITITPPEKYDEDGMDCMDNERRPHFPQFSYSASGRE

[6] = molecular target: RAC-gamma serine/threonine-protein kinase (Homo sapiens) (UniProt Q9Y243); conditions: at 1 µM
[7] = molecular target: G protein-coupled receptor kinase 6 (Homo sapiens) (UniProt P43250); conditions: at 0.1 µM
G protein-coupled receptor kinase 6 (Homo sapiens), sequence (P43250 whole entry, looked up): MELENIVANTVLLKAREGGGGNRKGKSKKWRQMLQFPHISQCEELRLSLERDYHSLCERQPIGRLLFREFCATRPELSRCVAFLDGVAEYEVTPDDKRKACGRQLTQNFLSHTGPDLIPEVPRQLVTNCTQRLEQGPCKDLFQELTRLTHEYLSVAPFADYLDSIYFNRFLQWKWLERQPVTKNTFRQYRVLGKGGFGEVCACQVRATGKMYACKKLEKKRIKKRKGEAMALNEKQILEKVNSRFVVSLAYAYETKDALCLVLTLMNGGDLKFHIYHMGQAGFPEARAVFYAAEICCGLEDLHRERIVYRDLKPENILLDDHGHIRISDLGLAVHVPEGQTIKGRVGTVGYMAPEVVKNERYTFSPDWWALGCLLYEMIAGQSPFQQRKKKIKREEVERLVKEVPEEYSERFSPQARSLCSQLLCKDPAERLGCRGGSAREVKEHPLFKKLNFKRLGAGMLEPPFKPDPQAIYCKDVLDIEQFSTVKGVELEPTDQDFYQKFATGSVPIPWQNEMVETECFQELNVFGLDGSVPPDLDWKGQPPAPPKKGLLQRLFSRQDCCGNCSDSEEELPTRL

[8] = molecular target: G protein-coupled receptor kinase 6 (Homo sapiens) (UniProt P43250); conditions: at 1 µM
[9] = molecular target: T1, Rhodopsin kinase GRK7 (Homo sapiens) (UniProt Q8WTQ7); conditions: at 0.1 µM
T1 sequence (whole entry): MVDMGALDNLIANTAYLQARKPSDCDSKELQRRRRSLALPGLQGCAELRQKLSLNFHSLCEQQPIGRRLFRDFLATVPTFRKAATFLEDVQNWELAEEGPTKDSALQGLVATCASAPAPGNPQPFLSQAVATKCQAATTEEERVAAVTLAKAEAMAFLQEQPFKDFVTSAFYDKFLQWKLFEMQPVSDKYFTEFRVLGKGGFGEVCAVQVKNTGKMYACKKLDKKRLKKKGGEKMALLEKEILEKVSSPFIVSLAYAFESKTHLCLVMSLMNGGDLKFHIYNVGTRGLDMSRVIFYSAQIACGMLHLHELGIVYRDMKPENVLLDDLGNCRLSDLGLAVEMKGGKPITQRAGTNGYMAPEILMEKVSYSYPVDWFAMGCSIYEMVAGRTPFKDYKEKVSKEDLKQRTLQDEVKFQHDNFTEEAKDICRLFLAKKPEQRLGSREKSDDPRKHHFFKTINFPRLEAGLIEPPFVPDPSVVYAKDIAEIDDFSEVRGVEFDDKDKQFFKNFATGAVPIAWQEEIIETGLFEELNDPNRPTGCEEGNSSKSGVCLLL

[10] = molecular target: T1, Rhodopsin kinase GRK7 (Homo sapiens); conditions: at 1 µM
[11] = molecular target: Serine/threonine-protein kinase MRCK alpha (Homo sapiens) (UniProt Q5VT25); conditions: at 0.1 µM
[12] = molecular target: Serine/threonine-protein kinase MRCK alpha (Homo sapiens) (UniProt Q5VT25); conditions: at 1 µM
[13] = molecular target: Serine/threonine-protein kinase MRCK beta (Homo sapiens) (UniProt Q9Y5S2); conditions: at 0.1 µM
Serine/threonine-protein kinase MRCK beta (Homo sapiens), sequence (Q9Y5S2 whole entry): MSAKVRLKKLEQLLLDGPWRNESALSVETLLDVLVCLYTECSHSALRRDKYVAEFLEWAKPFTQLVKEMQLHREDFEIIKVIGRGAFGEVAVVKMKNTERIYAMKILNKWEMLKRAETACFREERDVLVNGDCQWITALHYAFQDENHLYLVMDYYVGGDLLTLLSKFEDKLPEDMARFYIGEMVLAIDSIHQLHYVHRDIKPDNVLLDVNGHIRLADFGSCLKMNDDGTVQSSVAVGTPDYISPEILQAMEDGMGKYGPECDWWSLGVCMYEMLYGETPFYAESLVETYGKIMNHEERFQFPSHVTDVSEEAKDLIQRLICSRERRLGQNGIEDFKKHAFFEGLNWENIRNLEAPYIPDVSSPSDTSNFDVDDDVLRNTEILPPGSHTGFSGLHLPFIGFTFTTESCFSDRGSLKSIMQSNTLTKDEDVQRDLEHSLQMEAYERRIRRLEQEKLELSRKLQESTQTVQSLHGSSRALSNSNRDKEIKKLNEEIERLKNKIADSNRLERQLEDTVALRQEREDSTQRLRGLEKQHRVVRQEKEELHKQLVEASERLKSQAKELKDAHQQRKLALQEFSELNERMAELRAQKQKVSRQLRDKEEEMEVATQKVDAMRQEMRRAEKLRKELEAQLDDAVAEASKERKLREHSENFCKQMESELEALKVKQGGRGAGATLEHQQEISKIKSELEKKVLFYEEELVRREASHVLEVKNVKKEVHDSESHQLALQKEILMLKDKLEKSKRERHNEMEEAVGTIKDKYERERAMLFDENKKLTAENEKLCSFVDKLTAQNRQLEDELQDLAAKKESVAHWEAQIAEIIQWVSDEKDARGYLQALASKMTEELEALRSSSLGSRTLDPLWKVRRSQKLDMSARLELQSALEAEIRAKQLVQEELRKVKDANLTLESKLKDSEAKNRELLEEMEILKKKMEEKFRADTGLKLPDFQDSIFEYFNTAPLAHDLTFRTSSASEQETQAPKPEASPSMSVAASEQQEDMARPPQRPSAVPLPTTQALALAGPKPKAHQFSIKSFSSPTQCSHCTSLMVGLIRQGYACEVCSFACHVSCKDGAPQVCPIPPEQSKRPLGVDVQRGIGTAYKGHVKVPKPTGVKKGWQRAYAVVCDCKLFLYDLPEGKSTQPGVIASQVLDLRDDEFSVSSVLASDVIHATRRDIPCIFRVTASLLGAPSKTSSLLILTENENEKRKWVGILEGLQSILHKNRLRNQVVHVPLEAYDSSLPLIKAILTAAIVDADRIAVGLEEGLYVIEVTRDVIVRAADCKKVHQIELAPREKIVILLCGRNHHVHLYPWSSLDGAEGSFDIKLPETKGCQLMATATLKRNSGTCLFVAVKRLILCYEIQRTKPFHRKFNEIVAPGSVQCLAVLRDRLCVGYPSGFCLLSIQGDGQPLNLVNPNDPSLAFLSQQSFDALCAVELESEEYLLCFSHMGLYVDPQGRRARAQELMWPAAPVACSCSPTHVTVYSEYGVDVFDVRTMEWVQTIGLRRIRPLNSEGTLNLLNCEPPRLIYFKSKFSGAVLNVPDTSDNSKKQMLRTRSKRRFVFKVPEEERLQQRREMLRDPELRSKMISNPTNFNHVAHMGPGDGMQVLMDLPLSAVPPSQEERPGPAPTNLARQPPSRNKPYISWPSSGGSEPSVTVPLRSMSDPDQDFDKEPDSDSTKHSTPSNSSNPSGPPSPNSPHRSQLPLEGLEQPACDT

[14] = molecular target: Serine/threonine-protein kinase MRCK beta (Homo sapiens) (UniProt Q9Y5S2); conditions: at 1 µM
[15] = molecular target: Ribosomal protein S6 kinase alpha-5 (Homo sapiens) (UniProt O75582); conditions: at 0.1 µM
Ribosomal protein S6 kinase alpha-5 (Homo sapiens), sequence (O75582 whole entry, looked up): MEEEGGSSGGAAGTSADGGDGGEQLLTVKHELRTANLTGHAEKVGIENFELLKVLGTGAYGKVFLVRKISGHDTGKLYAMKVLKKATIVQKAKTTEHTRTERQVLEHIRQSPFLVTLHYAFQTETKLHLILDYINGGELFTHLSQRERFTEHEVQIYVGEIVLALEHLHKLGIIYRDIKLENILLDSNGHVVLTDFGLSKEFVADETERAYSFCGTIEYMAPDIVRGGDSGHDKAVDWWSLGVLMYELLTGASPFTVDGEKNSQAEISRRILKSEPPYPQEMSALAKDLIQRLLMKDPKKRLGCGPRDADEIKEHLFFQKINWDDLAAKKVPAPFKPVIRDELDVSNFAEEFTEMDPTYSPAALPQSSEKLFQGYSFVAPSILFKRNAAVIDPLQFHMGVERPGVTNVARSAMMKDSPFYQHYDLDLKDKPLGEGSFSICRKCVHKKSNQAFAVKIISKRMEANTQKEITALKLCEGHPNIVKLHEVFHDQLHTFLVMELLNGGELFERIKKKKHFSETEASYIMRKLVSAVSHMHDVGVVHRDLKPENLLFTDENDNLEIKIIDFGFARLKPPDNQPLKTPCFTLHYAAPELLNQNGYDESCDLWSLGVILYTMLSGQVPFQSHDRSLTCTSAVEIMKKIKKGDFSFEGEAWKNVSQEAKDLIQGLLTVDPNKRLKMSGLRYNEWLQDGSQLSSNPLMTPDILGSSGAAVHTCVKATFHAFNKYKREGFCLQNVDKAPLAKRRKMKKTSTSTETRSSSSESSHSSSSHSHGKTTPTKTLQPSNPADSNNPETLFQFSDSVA

[16] = molecular target: Ribosomal protein S6 kinase alpha-5 (Homo sapiens) (UniProt O75582); conditions: at 1 µM
[17] = molecular target: Ribosomal protein S6 kinase alpha-4 (Homo sapiens) (UniProt O75676); conditions: at 0.1 µM
Ribosomal protein S6 kinase alpha-4 (Homo sapiens), sequence (O75676 whole entry, looked up): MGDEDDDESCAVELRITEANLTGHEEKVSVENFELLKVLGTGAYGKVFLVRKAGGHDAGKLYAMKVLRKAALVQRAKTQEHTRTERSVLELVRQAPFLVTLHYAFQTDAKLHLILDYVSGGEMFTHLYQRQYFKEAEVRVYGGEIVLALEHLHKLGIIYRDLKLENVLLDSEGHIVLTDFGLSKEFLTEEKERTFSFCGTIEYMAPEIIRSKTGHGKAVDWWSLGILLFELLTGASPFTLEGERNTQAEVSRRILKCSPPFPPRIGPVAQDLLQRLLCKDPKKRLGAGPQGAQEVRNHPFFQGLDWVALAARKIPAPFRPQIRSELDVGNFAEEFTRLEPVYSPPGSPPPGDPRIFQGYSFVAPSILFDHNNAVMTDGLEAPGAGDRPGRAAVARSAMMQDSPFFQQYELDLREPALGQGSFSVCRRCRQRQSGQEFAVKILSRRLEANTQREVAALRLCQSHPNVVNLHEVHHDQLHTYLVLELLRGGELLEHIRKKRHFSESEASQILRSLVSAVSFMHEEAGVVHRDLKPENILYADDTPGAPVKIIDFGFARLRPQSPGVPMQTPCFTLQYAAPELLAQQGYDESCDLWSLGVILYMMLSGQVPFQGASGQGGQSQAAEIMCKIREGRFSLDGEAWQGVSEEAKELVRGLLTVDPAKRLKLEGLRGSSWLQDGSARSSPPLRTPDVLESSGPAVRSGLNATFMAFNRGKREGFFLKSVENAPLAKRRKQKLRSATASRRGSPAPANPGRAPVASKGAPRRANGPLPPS

[18] = molecular target: Ribosomal protein S6 kinase alpha-4 (Homo sapiens) (UniProt O75676); conditions: at 1 µM
[19] = molecular target: Ribosomal protein S6 kinase beta-1 (Homo sapiens) (UniProt P23443); conditions: at 0.1 µM
[20] = molecular target: Ribosomal protein S6 kinase beta-1 (Homo sapiens) (UniProt P23443); conditions: at 1 µM

RAC-alpha serine/threonine-protein kinase (Homo sapiens), sequence (P31749 whole entry): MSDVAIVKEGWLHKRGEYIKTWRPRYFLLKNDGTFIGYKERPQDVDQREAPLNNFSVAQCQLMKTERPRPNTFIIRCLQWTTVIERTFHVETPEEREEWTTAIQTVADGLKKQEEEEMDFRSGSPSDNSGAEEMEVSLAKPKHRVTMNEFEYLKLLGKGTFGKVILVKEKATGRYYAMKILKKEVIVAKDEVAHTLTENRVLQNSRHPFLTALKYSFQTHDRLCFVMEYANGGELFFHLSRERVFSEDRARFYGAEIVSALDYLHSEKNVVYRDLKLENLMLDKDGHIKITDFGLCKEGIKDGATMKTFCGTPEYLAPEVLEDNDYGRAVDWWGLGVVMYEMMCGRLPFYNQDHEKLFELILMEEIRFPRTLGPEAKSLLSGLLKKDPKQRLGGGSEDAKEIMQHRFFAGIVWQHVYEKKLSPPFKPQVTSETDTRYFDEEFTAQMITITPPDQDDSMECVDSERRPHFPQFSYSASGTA

Compound | inhibition [1] [%] | inhibition [2] [%] | inhibition [3] [%] | inhibition [4] [%] | inhibition [5] [%] | inhibition [6] [%] | inhibition [7] [%] | inhibition [8] [%] | inhibition [9] [%] | inhibition [10] [%] | inhibition [11] [%] | inhibition [12] [%] | inhibition [13] [%] | inhibition [14] [%] | inhibition [15] [%] | inhibition [16] [%] | inhibition [17] [%] | inhibition [18] [%] | inhibition [19] [%] | inhibition [20] [%]
Cc1ccc(NC(=O)c2ccnc(N3CCCC3)c2)cc1-c1ccc(C(=O)NCC2CC2)cc1 | -2.27 | -3.57 | -1.45 | -1.55 | -3.88 | -2.23 | 2.49 | 0.85 | 5.08 | 10.4 | 1.01 | -0.76 | 1.8 | 2.5 | 2.8 | 2.72 | 3.43 | 8.63 | 1.53 | 2.76
Nc1nc(-c2ccccn2)c(-c2ccc3ncccc3n2)s1 | 0.97 | 0.96 | 1.1 | 1.5 | 1.6 | 1.17 | 5.73 | 1.87 | 1.26 | -0.58 | 0.29 | -0.21 | -1.45 | 0.91 | 2.65 | 4.51 | 1.3 | 3.24 | 0.7 | 1.17
COc1ccccc1Nc1ncc(-c2ccccc2)o1 | 1.37 | 1.71 | 0.6 | 2.82 | 0.12 | 3.9 | 2.46 | 3.95 | 10.1 | 2.31 | -5.48 | -2.78 | 0.73 | 0.66 | -3.3 | -5.77 | 4.65 | 2.42 | 1.36 | 2.44
CC1=C(C(=O)Nc2ccc3[nH]ncc3c2)C(c2ccc(Cl)c(Cl)c2)CC(=O)N1 (stereo not given) | -0.08 | 1.46 | 1.11 | 1.63 | 0.95 | 2.81 | 4.25 | 7.35 | -1.63 | -5.21 | 1.51 | 20.1 | 5.81 | 35 | 10.3 | 46.4 | 7.4 | 39.1 | 3.83 | 25.2
CCN1CCC(CC(=O)Nc2n[nH]c3nc(-c4cccs4)c(Br)cc23)CC1 | -2.05 | -0.11 | -3.94 | -1.99 | -2.82 | 2.59 | -0.66 | -2.54 | -7.57 | -4.43 | -1 | -0.59 | 0.24 | 0.47 | -2.28 | 0.61 | -2.08 | -1.67 | -1.91 | 0.59
NS(=O)(=O)c1cccc(-c2ccc3c(NC(=O)C4CC4)n[nH]c3c2)c1 | -2.14 | -1.44 | -4.21 | -1.31 | -1.31 | -2.99 | 1.43 | 2.82 | -7.07 | -0.65 | 0.11 | -0.38 | 0.03 | 2.23 | -0.03 | 1.96 | -0.84 | 0.37 | -1.3 | 0.07
Nc1ncnc2occ(-c3ccc(NC(=O)Nc4cccc(C(F)(F)F)c4)cc3)c12 | 1.53 | 0.96 | 1.75 | 2.15 | 0.73 | 2.7 | 2.54 | 0.47 | 8.48 | 4.95 | -3.03 | 0.21 | 0.84 | 1.21 | 6.35 | 19.5 | 3.31 | 20.8 | 21 | 73.5
CCCN1CCC(Oc2cc(Nc3nc(Nc4cccc(F)c4C(N)=O)c4cc[nH]c4n3)c(OC)cc2Cl)CC1 | 0.07 | 1.83 | 1.14 | 2.04 | 1.42 | 1.06 | 1.2 | 1.87 | 3.39 | 7.39 | 0.81 | -1.24 | 1.36 | 2.2 | 1.01 | 3.87 | 1.03 | 1.99 | -0.03 | 1.36
O=C1NC(=O)C(c2cccc(Cl)c2)=C1Nc1ccc(O)c(Cl)c1 | 0.39 | 1.25 | 0.32 | -0.16 | 0.98 | 0.23 | 2.15 | 1 | 0.66 | 6.41 | 0.28 | 3.73 | 1.27 | 2.02 | 0.69 | 2.04 | 0.07 | 3.61 | 0.45 | 0.8
COc1ccc(-c2nn3ncccc3c2-c2ccnc(Nc3ccc(Cl)c(C(F)(F)F)c3)n2)cc1 | 0.26 | 0.27 | 1.16 | 0.96 | 3.64 | -0.03 | 6.26 | 9.79 | 4.07 | 8.67 | -0.16 | 3.43 | -1.37 | 0.06 | 1.49 | 1.69 | 0.22 | 2.02 | 0.17 | 2.22
CCn1c(-c2nonc2N)nc2c(C#CC(C)(C)O)nc(CN3CCCC3)cc21 | 8.37 | 54.9 | 10 | 55.5 | 18.8 | 78.7 | -2.28 | -0.02 | -4.34 | 3.4 | 2.53 | 0.11 | 1.98 | 4.91 | 0.29 | 3.07 | 2 | 6.06 | 0.33 | 1.37
CC1=C(C(=O)Nc2ccc3[nH]ncc3c2)C(c2ccc3ccccc3c2)CC(=O)N1 (stereo not given) | 0.52 | 0.98 | 0.74 | 1.1 | 1.23 | 3.76 | 2.91 | 13.5 | 2.64 | 4.56 | 3.1 | 22.7 | 5.85 | 37.9 | 10.7 | 47.6 | 6.16 | 34.1 | 2.41 | 21.4
CC1=C(C(=O)Nc2ccc3[nH]ncc3c2)C(c2ccc(F)cc2)NC(=O)N1 (stereo not given) | -0.22 | 0.8 | 0.33 | 1.45 | 0.5 | 2.79 | 5.16 | 7.3 | 2.44 | 6.49 | 2.04 | 12.4 | 5.57 | 29.9 | 8.51 | 34.2 | 3.34 | 16.7 | 1.64 | 13.8
